# Test results: PubChem BioAssay AID540256 (National Center for Advancing Translational Sciences (NCATS), 2011)
# The whole screen tested about 300,000 compounds, of which about 3,700 (1.2%) were called active. Entries that show only a call come without a potency. Not shown: some 20% with an inconclusive outcome. This is one part of a sample in which actives are shown more often than they occur. Calls come from the whole dose curve; tested in HEK293 cells.
# Assay: qHTS for Inhibitors of binding or entry into cells for Lassa Virus; note: nearly all actives have a fitted effect of over 50% in size
# Details: Lassa virus pseudotype entry inhibition, cell reporter; series mostly up to 37.9 µM
# Potency is the fitted concentration of half-maximal effect.
row,SMILES,Potency
1,O=[N+]([O-])c1cc(S(=O)(=O)Nc2cccc(Cl)c2)ccc1N=Nc1c(O)[nH]c2ccccc12,11.2 µM (active)
2,CCOc1ccc(N/C=C/C(=O)c2ccccc2)cc1,7.08 µM (active)
3,COc1ccccc1NS(=O)(=O)c1ccc(C(=O)N2CCN(c3ccccc3O)CC2)cc1,inactive
4,CCCCN(CC(=O)Nc1cccc(S(=O)(=O)N2CCCC2)c1)Cc1nc2ccccc2c(=O)[nH]1,inactive
5,NS(=O)(=O)c1ccc(N=Nc2c(=O)[nH]c3ccc4[nH]cccc4c23)cc1,0.628 µM (active)
6,CC(=O)Nc1ccc(NC(=O)COC(=O)C2CCC(C(C)(C)C)CC2)cc1 (stereo not drawn),inactive
7,CCc1cccc(NC(=O)CCC(=O)O)c1,inactive
8,Cc1cc(C)c2nc(NC(=O)c3ccc4c(c3)OCO4)sc2c1,inactive
9,COC(=O)CNC(=O)c1ccc(OC2CCN(C(=O)C3CC3)CC2)cc1,inactive
10,CCc1ccc(NC(=O)CN2CCC(C(=O)c3ccc(OC)cc3)CC2)cc1,inactive
11,Cc1nc2cc3c(cc2s1)OCO3,inactive
12,Cc1cccn2c(=O)c(/C=C3\SC(=S)N(CC(C)C)C3=O)c(NCCCOC(C)C)nc12,inactive
13,CCCN(CCC)c1nc2c(C)cccn2c(=O)c1/C=C1/SC(=S)N(Cc2ccco2)C1=O,inactive
14,O=C(NCCS(=O)(=O)N1CCN(c2ccc(F)cc2)CC1)c1ccc2c(c1)OCO2,inactive
15,NC(CSC1(c2ccccc2)c2ccccc2-c2ccccc21)C(=O)O (stereo not drawn),inactive
16,CCC(C(=O)Nc1cc(OC)ccc1OC)n1c(=O)c(C(F)(F)F)nc2ccccc21 (stereo not drawn),inactive
17,Cc1noc(NS(=O)(=O)c2ccc(N/C=C/C(=O)c3ccccc3)cc2)c1C,inactive
18,CC(C)(C)OC(=O)NNc1c2ccccc2nc2ccccc12,12.6 µM (active)
19,O=C(Nc1ccc2c(c1)OCCO2)c1ccc(Cl)c(S(=O)(=O)N2CCCCC2)c1,20.6 µM (active)
20,Cn1c(SCC(=O)N2CCCc3ccccc32)nc2ccccc2c1=O,12.6 µM (active)
21,CCc1noc(C)c1C(=O)N1CCCC(N2CCN(c3ccc(F)cc3)CC2)C1 (stereo not drawn),inactive
22,Cc1ccc(S(=O)(=O)c2nc(-c3cccs3)oc2NCc2cccnc2)cc1,inactive
23,COc1ccc(OCC(=O)NNC(=O)C2CCC2)cc1,inactive

row,SMILES,Potency
1,CCOc1cc(N2CCOCC2)c(OCC)cc1NC(=O)COc1cccc(Cl)c1,inactive
2,NC(=O)C1(Nc2ccccc2Cl)CCCC1,inactive
3,CCN(CC(=O)Nc1ccc(OC)cc1)C(=O)c1ccc(Cl)c(S(=O)(=O)N2CCCC2)c1,inactive
4,COc1ccc(OC)c(Cc2cnc3nc(N)nc(N)c3c2C)c1,0.251 µM (active)
5,CC(C)(CNC(=O)Cc1ccc(Cl)cc1Cl)N1CCOCC1,inactive
6,CC1CCN(c2ccc(-c3ccc(NC(=O)c4ccco4)cc3)nn2)CC1,inactive
7,NS(=O)(=O)c1ccc(CCNc2nc(C(F)(F)F)nc3ccccc23)cc1,inactive
8,O=C(CN1CCC(NC(=O)Nc2ccccc2)CC1)Nc1cccc([N+](=O)[O-])c1,inactive
9,CSc1ncc(C(=O)Nc2ccc(C)cc2C)c(C)n1,inactive
10,CCCOc1ccc(C(=O)CCC(=O)OC(C)C(=O)Nc2ccc(NC(C)=O)cc2)cc1 (stereo not drawn),inactive
11,CCOC(=O)CCC(NC(=O)c1ccc(CNc2nc3cc(C(F)(F)F)ccc3nc2C(=O)OCC)cc1)C(=O)OCC (stereo not drawn),inactive
12,CC(C)c1ccc(C=NNc2ccc([N+](=O)[O-])cn2)cc1,inactive
13,Cc1cccc(C(=O)NNC(=O)CSc2nnc(C(C)C)n2C)c1,inactive
14,O=C(NN=CC=Cc1ccccc1)C(O)C(O)C(=O)NN=CC=Cc1ccccc1 (stereo not drawn),inactive
15,O=C(CNC(=O)c1ccccc1Br)NCCSc1ccc(Br)cc1,inactive
16,O=C(COc1ccc2oc3c(c2c1)CCCC3)Nc1ccccn1,inactive
17,CCOC(=O)c1ccc(NC(=O)C2CCN(S(=O)(=O)c3ccc4c(c3)CCCC(=O)N4)CC2)cc1,inactive
18,CSCCC(NS(=O)(=O)c1ccccc1F)C(=O)N1CC=C(c2ccccc2)CC1 (stereo not drawn),inactive
19,O=C(OC12CC3CC(CC(C3)C1)C2)c1ccc(NCc2cc(O)ccc2O)cc1,10 µM (active)
20,COc1ccc(CCNC(=S)N2CCN(S(=O)(=O)c3ccc(Cl)cc3)CC2)cc1,inactive
21,CC(=O)c1c(C)[nH]c(C(=O)N2CCN(S(=O)(=O)c3ccc(F)c(F)c3)CC2)c1C,inactive
22,Cn1c(C(=O)NCCN2CCc3ccccc3C2)cc2c(=O)[nH]c3ccccc3c21,0.92 µM (active)
23,CCC[C@@H]1C[C@@]1(CCC)[C@@H](NC(=O)c1ccccc1)c1ccc(C(=O)OC)cc1,inactive

row,SMILES,Potency
1,COc1ccccc1C(=O)Nc1ccccc1C(=O)Nc1ccccc1,inactive
2,CCN(C(=O)COC(=O)c1ccccc1O)c1cccc2ccccc12,inactive
3,COC(=O)c1ccc(CSc2ccccc2C)o1,inactive
4,CC(C)(C)c1ccc(C(=O)NCCn2c(N)c(C#N)c3nc4ccccc4nc32)cc1,inactive
5,O=C(Nc1c(Br)cc2c(c1Br)Cc1cc([N+](=O)[O-])ccc1-2)C(Cl)Cl,inactive
6,CCC1(C)Cc2c(sc3nc(SC)[nH]c(=O)c23)CO1 (stereo not drawn),inactive
7,Cc1c(CCO)c(=O)[nH]n1C(=O)c1c(F)cccc1F,4.11 µM (active)
8,O=C(CSc1nc2[nH]ncc2c(=O)n1-c1ccccc1)N1CCCc2ccccc21,inactive
9,CC(=O)c1ccc(OCCCC(=O)Nc2ccc(C)c(S(=O)(=O)N3CCOCC3)c2)cc1,inactive
10,CCCC(=O)Nc1ccc(C(=O)N/N=C/c2ccc[nH]2)cc1,10 µM (active)
11,NC(=S)NN=C1CCCC(C(F)(F)F)C1 (stereo not drawn),inactive
12,CCOC(=O)CC1C(=O)NCCN1c1nc2c(C)cccn2c(=O)c1/C=C1\SC(=S)N(C(C)CC)C1=O (stereo not drawn),6.31 µM (active)
13,Nc1ncnc2c1cnn2C1CC(O)C(CO)O1 (stereo not drawn),inactive
14,O=C(c1ccc(F)cc1)N1CCC(C(=O)N2CCN(S(=O)(=O)c3ccccc3Br)CC2)CC1,inactive
15,COc1ccc(-c2nc(-c3ccccc3)no2)c(OC)c1,1.64 µM (active)
16,O=C(NCCCN1CCCC1=O)C(=O)NCC1OCCN1S(=O)(=O)c1ccc(Br)cc1 (stereo not drawn),inactive
17,O=C(COC(=O)c1ccc(F)cc1)Nc1nc2ccc([N+](=O)[O-])cc2s1,inactive
18,O=C(O)c1ccc(NN=CC2=C(N3CCOCC3)/C(=C/c3ccccc3)CC2)cc1,inactive
19,Cc1c(NC(=O)C(C)OC(=O)c2c3c(nc4ccccc24)CCC(C)C3)c(=O)n(-c2ccccc2)n1C (stereo not drawn),inactive
20,Oc1ccc(Cl)cc1/C=N/c1nc2ccccc2[nH]1,inactive
21,COCOCCn1cc(CN2CCS(=O)(=O)N(Cc3ccc(-c4cccc(N(C)C)c4)cc3)C(CC(C)C)C2=O)nn1 (stereo not drawn),inactive
22,COc1ccc(C(CCN(Cc2ccc(OC)c(OC)c2)C(=O)CCl)c2ccccc2)cc1 (stereo not drawn),10 µM (active)
